Measured values: the supplement of paper PMC4723716
± gives the uncertainty stated by the source. The full ranking holds about 9,900 compounds; the median of “viability index relative to DMSO control” is about 1, and the lowest 2% start at about 0.85. The sample holds the lowest values, similar compounds and a random draw of the others, so the mix is not that of the screen.

What follows are molecules tested on Plasmodium falciparum NF54 stage V gametocytes (assay: viability index relative to DMSO control (fraction); higher = less gametocyte killing). Conditions: 2.5 µM, library set: Broad Institute DOS, incubation time: 72 h.
Method: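 Broad DOS informer set and blood-stage-active DOS compounds screened in duplicate at 2.5 µM against P. falciparum NF54 stage V gametocytes with the serum-free one-step SaLSSA (1536-well): 72 h at 37 °C under low oxygen, then saponin lysis and MitoTracker Red CMXRos staining, with high-content imaging. Viability index = viable-object count divided by the plate mean of DMSO wells (0 = killed, about 1 = inactive).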

**Q.** How did the viability index turn out when `O=C1CNC[C@H]2[C@@H](c3ccc(Br)cc3)[C@H](CO)N12` was run?
**A.** 0.837 ± 0.14

**Q.** For `C/C=C/c1ccc([C@@H]2[C@@H]3CN(C(=O)C4CCOCC4)C[C@H]2N3)cc1`, which viability index is on record?
**A.** 1.06 ± 0.011

**Q.** For `O=C(Cc1ccncc1)N1CCCCN2[C@@H](CO)[C@H](c3ccc(C#Cc4ccccc4F)cc3)[C@@H]2C1`, which viability index is on record?
**A.** 0.84 ± 0.22

**Q.** For `O=C(Cc1ccncc1)N1CCCCN2[C@@H](CO)[C@@H](c3ccc(C#Cc4ccccc4F)cc3)[C@@H]2C1`, which viability index is on record?
**A.** 0.964 ± 0.047

**Q.** How did the viability index turn out when `COc1cccc(-c2ccc([C@H]3[C@@H](CO)N4CCCCN(C(=O)Cc5ccncc5)C[C@H]34)cc2)c1` was run?
**A.** 1.06 ± 0.046

**Q.** `C[C@@H]1CN([C@@H](C)CO)C(=O)CCCn2cc(nn2)CO[C@@H]1CN(C)C(=O)Oc1ccc2ccccc2c1` was tested. Which viability index did it give?
**A.** 1.05 ± 0.019

**Q.** Which viability index does the source give for `O=C1CNC[C@H]2[C@H](c3ccc(Br)cc3)[C@H](CO)N12` here?
**A.** 1.05 ± 0.023

**Q.** `O=C(Cc1ccncc1)N1CCCCN2[C@H](CO)[C@@H](c3ccc(C#Cc4ccccc4F)cc3)[C@@H]2C1` was tested. Which viability index did it give?
**A.** 0.9619 ± 0.0014

**Q.** For `O=C(O)C[C@@H]1CC[C@H]2NC[C@@H](O)COC[C@@H]2O1`, which viability index is on record?
**A.** 1.13 ± 0.034

**Q.** Which viability index does the source give for `O=C1CNC[C@@H]2[C@H](c3ccc(Br)cc3)[C@H](CO)N12` here?
**A.** 0.992 ± 0.074
